In PubChem BioAssay (NCI):
This is part of a sample that, as a whole, favours compounds with a hit. Of some 83,000 tested, about 20% had one in any assay.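 Compound tested at a single concentration for 48 hours in 96-well plates; a percent growth value below 10 was scored as active.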 Values without a mark were called inactive. Activity calls are given as the source filed them.

Legend:
Assay in all cases: NCI-60 one-dose screen, 48 h (100 = growth as untreated, 0 = no growth, -100 = all killed)
Details in all cases: 10 µM
SK-MEL-2 melanoma = system: SK-MEL-2 melanoma
EKVX NSCLC = system: EKVX NSCLC
SN12C renal = system: SN12C renal
UO-31 renal = system: UO-31 renal
TK-10 renal = system: TK-10 renal
ACHN renal = system: ACHN renal
CAKI-1 renal = system: CAKI-1 renal
A498 renal = system: A498 renal
CCRF-CEM leukemia = system: CCRF-CEM leukemia
RPMI-8226 leukemia = system: RPMI-8226 leukemia
OVCAR-8 ovarian = system: OVCAR-8 ovarian
OVCAR-5 ovarian = system: OVCAR-5 ovarian
OVCAR-4 ovarian = system: OVCAR-4 ovarian
SK-OV-3 ovarian = system: SK-OV-3 ovarian
IGROV1 ovarian = system: IGROV1 ovarian
OVCAR-3 ovarian = system: OVCAR-3 ovarian
HS 578T breast = system: HS 578T breast
NCI/ADR-RES ovarian = system: NCI/ADR-RES ovarian

SMILES | growth (SK-MEL-2 melanoma) | growth (EKVX NSCLC) | growth (SN12C renal) | growth (UO-31 renal) | growth (TK-10 renal) | growth (ACHN renal) | growth (CAKI-1 renal) | growth (A498 renal) | growth (CCRF-CEM leukemia) | growth (RPMI-8226 leukemia) | growth (OVCAR-8 ovarian) | growth (OVCAR-5 ovarian) | growth (OVCAR-4 ovarian) | growth (SK-OV-3 ovarian) | growth (IGROV1 ovarian) | growth (OVCAR-3 ovarian) | growth (HS 578T breast) | growth (NCI/ADR-RES ovarian)
CC1(C)CC[C@]2(C(=O)Nc3ccccc3)CC[C@]3(C)C(=CC[C@@H]4[C@@]5(C)CC[C@H](N)C(C)(C)[C@@H]5CC[C@]43C)[C@H]2C1 | 107% | 90.5% | 87.7% | 71.5% | 107% | 90.3% | 79.9% | 131% | 32.6% | 19.7% | -66.5% (active) | 84.4% | 76.8% | 96.5% | 96% | 105% | 93.2% | 66.5%
COc1ccc(-c2nc(S(=O)(=O)c3ccccc3)c(S(C)(=O)=O)o2)cc1 | 69.7% | 94.1% | -63.7% (active) | -100% (active) | -99.3% (active) | -100% (active) | -94.2% (active) | 113% | -46.7% (active) | -39.9% (active) | -28.3% (active) | -77.2% (active) | -87% (active) | 97.9% | 77.2% | -81.8% (active) | 75.2% | 0.892% (active)
C=C1CC[C@H](C(=C)C)[C@H]2C=C(C)C(=O)C3=C(C(=O)[C@@](C)(O)C3)[C@H]12 | -88.6% (active) | -78.5% (active) | -50.8% (active) | -99.8% (active) | -97% (active) | -98.3% (active) | -78.9% (active) | -93.2% (active) | -5.05% (active) | -22.5% (active) | -96.5% (active) | -87.2% (active) | -81.8% (active) | -89.1% (active) | -61.4% (active) | -41.7% (active) | -13.1% (active) | -31.1% (active)
COc1ccc(-c2nc(S(=O)(=O)c3ccc(C)cc3)c(S(C)(=O)=O)o2)cc1 | -62.4% (active) | 36.8% | -73.3% (active) | -100% (active) | -100% (active) | -100% (active) | -100% (active) | 116% | -50.5% (active) | -40.3% (active) | -77.5% (active) | -88% (active) | -90.2% (active) | 83.6% | -24% (active) | -92.4% (active) | 8.31% (active) | -62.4% (active)
COc1ccc2[nH]c(O)c(N=NC(=O)c3cc(-c4ccc(C)cc4)nc4ccccc34)c2c1 | 111% | 97.6% | 92.1% | 69.9% | 117% | 81% | 95.5% | 126% | 52.1% | 76.4% | 88.5% | 119% | 91.8% | 106% | 102% | 98.3% | 91% | 71.6%
O=C(COc1ccc(NC(=O)Nc2ccc(Cl)cc2)cc1)N=Nc1c(O)[nH]c2ccc([N+](=O)[O-])cc12 | -15.7% (active) | 88.3% | 32.3% | 77.2% | 101% | 93.4% | 96.3% | 119% | -36.9% (active) | 22.3% | 16.1% | 69.4% | -11.6% (active) | 85.2% | 79.5% | -55.9% (active) | 13.7% | 92.6%
